Screening results: PubChem BioAssay, National Center for Advancing Translational Sciences (NCATS)
The list is not random: actives were taken first. Their share in the collection is about 9.2%.
ELG1 DNA repair = blocks ELG1-dependent DNA repair in HEK293T cells. HEK293T ELG1-luciferase reporter, luminescence, 16 h; DNA damage induced by 5-fluorouridine. Potency, µM (titrated, usually from 46.1 µM), most hits filed as inhibitors. 2.3% of 330,000 active; further: nearly all actives have a fitted effect of over 55% in size
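Step one: seed 2,000 cells per well. Step two: pin-transfer compound or DMSO alongside 5-fluorouridine. Step three: incubate 16 hr, 37 °C, 5% CO2. Step four: add ONE-Glo, wait 30 min, read luminescence.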
SMN2 splice enh = increases expression of the SMN2 splice variant; HEK293 SMN2-luciferase splicing reporter, luminescence, 30-36 h; Potency, µM (series often up to 46.1 µM), usual class: activators; 2.8% of 210,000 active; AID 1458; further: nearly all actives have a fitted effect of over 55% in size
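qHTS luciferase splicing reporter: luminescence rises when SMN2 exon 7 is included in transfected HEK293 cells. Compound exposure lasted 30-36 h at 37C, with 4.5 mM final sodium butyrate as control, followed by a ONE-Glo read.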
FLuc counter = inhibits or activates purified firefly luciferase, miR-21 counter-screen; P08659; purified FLuc, Km substrates, luminescence inhibition; Potency, µM (doses to about 57.5 µM), hits mostly inhibitors; 6.9% of 360,000 active; further: nearly all actives have a fitted effect of over 55% in size
Target sequence (P08659 whole entry, looked up): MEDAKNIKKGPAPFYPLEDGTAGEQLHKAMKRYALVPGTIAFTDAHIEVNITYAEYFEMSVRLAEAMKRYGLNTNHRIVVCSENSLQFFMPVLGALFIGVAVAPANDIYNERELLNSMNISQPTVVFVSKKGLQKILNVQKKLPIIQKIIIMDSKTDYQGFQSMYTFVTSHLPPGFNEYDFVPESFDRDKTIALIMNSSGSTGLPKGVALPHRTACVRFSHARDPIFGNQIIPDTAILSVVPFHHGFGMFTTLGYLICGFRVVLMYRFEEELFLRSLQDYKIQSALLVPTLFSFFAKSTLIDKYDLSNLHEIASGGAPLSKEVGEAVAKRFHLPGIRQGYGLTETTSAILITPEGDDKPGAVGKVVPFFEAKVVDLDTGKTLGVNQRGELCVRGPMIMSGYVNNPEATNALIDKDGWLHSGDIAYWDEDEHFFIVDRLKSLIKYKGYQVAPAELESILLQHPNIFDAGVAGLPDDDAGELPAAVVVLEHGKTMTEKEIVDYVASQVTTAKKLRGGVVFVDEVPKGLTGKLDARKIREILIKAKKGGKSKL
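Biochemical qHTS of compounds, final roughly 60 µM downward over six points, against 10 nM purified firefly luciferase using Km concentrations of substrates (10 uM D-luciferin, 10 uM ATP) in Tris acetate pH 7.5 buffer; luminescence output.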
Rab9 prom act = activates the Rab9 promoter; Potency, µM (highest dose often 9.22 µM), usual class: activators; 2.8% of 320,000 active; Huh7 Rab9 promoter-luciferase reporter, luminescence, 24 h; further: nearly all actives have a fitted effect of over 60% in size
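Stable Rab9-luc Huh7, 1500 cells/well, 2 h settle; cmpd in DMSO, 24 h, 37 °C/5% CO2; luciferase reagent 10 min RT; luminescence.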
NPC1 prom act = NPC1 promoter activation; AID 485313; Potency, µM (titrated, usually from 9.22 µM), usual class: activators; Huh7 NPC1 promoter luciferase reporter, 24 h; 2.4% of 320,000 active; further: nearly all actives have a fitted effect of over 60% in size
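Stably transfected Huh7 (NPC1 promoter→luciferase), 1500 cells/well in Opti-MEM + 10% FBS, 2 h settle, then compound 24 h at 37 °C. Luminescence after 10 min with Amplite reagent.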
ELG1 genotoxic = genotoxicity induction in ELG1-luciferase HEK293T cells. HEK293T ELG1-luciferase reporter, luminescence, 16 h. Potency, µM (highest dose often 46 µM), hits mostly activators. 1.3% of 330,000 active; further: nearly all actives have a fitted effect of over 60% in size
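ELG1-luciferase HEK293T cells, 2,000/well; compound pinned in; 16 hr, 37 °C, 5% CO2; ONE-Glo, 30 min RT; luminescence on CCD imager.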
Numbers stand for hits; i = inactive; ? = inconclusive; nt = no result given; ! = not confirmed by another sample. The call rests on the fitted dose curve; in most records, active means well fitted curve in the direction sought with a large enough effect; inconclusive means small, poorly fitted or top-dose-only effect, or another doubt; inactive means no such curve, though single readings can be large; an effect the other way counts as inactive or inconclusive.

SMILES	ELG1 DNA repair	SMN2 splice enh	FLuc counter	Rab9 prom act	NPC1 prom act	ELG1 genotoxic
O=S1(=O)CCOC[C@H](CC2CCCCC2)N1Cc1ccccc1Br	?	nt	i	i	i	i
O=C(Nc1ncc(Cc2ccccc2Cl)s1)C1CCCO1 (stereo not drawn)	?	12.6µM	9.53µM	1.41µM	3.55µM	?
COc1ccc2cc(C(=O)NCc3ccccc3)c(=Nc3ccc(C(=O)O)cc3)oc2c1	?	i	i	i	i	i
O=C(CCCn1c(=S)[nH]c2cc3c(cc2c1=O)OCO3)N1CCN(c2ccccn2)CC1	15µM	i	i	i	i	i
NCCS(=O)O	nt	i	nt	i	i	nt
O=C(c1cc(-c2cccc(Cl)c2)on1)N1CCCC1	?	nt	13.5µM	2.82µM	3.98µM	18.3µM
O=C(NCC1CCN(Cc2ccccc2F)CC1)C1CCCN(c2ncnc3c2nc2n3CCCCC2)C1 (stereo not drawn)	7.3µM	nt	i	i	i	i
CCOc1ccc(-c2cn3nc(CC(C)C)sc3n2)cc1	nt	i	2.7µM	nt	nt	nt
O=S(=O)(c1ccccc1)N1CCC[C@@]2(CCN(Cc3ccccc3)C2)C1	nt	i	nt	nt	nt	nt
CCCCn1c(N)c(N(CCOC)C(=O)CCNC(=O)c2ccc(Br)cc2)c(=O)[nH]c1=O	?	nt	i	i	i	i
Cn1nc(C(C)(C)C)c([N+](=O)[O-])c1C(=O)N1CCCCCC1	i	nt	i	i	i	i
Cc1nc(NC(=O)CC(C)C)sc1-c1csc(Nc2ccc(Cl)cc2)n1	23µM	i	?	i	i	i
CC(CNC(=O)C1CCN(C(=O)c2cc3sccc3n2C)CC1)c1ccccc1 (stereo not drawn)	nt	?	i	nt	nt	nt
Cc1cccc(OCc2cc(-c3ccccc3)no2)c1C	?	nt	12µM	?	?	?
COc1cc(/C=C(\NC(=O)c2ccccc2)C(=O)Nc2nccs2)ccc1OC(C)=O	?	nt	i	i	i	i
O=C(Oc1ccccc1)N1CCC2(CC1)CCN(c1ncccn1)CC2	nt	i	nt	nt	nt	nt
COc1ccc(-n2ncc(N(C)n3cccc3)c(Cl)c2=O)cc1	?	nt	4.8µM	0.56µM	1.3µM	?
CC(=O)c1cccc(NC(=O)C2CCN(S(=O)(=O)c3ccc4c(c3)oc(=O)n4C)CC2)c1	nt	i	i	nt	nt	nt
Cc1ccc(-c2noc(-c3ccccc3C(=O)NCc3ccco3)n2)cc1	i	nt	5.4µM	i	i	i
Cc1cc(=O)cc(C)n1-c1ccc(Cl)cc1	i	i	i	i	i	i
COc1ccc(NC(=O)c2cc(C(C)C)on2)c(OC)c1	?	16µM	?	3.5µM	?	15µM
O=C(COC(=O)c1ccc(Br)cc1)NCCC1=CCCCC1	i	i	i	i	i	i
O=C(Nc1ccccc1)c1nc[nH]c1C(=O)NCCN(CCNC(=O)c1[nH]cnc1C(=O)Nc1ccccc1)CCNC(=O)c1[nH]cnc1C(=O)Nc1ccccc1	?	nt	nt	nt	nt	i
S=C(c1ccc(OCc2ccccc2)cc1)N1CCCC1	?	nt	19µM	?	?	?
COc1ccc(OC)c(CNC(=O)c2ccc(-c3nc(CSc4ccccc4)c(C)o3)cc2)c1	nt	nt	i	nt	nt	nt
SMILES	ELG1 DNA repair	SMN2 splice enh	FLuc counter	Rab9 prom act	NPC1 prom act	ELG1 genotoxic
COc1cc2c(cc1NC(=O)COc1ccc(Cl)cc1Br)oc1ccccc12	nt	i	i	nt	nt	nt
CCc1ccccc1NC(=O)Cn1cc2c(n1)CCC(C)C2 (stereo not drawn)	nt	i	i	nt	nt	nt
Cc1ccc(C(=O)/C=C2\NCC(C)NC2=O)cc1 (stereo not drawn)	?	i	1.2µM	0.316µM	0.316µM	?
Nc1nn(-c2cccc(F)n2)cc1-c1ccc(Cl)cc1	?	17.8µM	0.953µM	0.447µM	2.51µM	1.16µM
Cc1ccc(CNc2nc(C)cs2)cc1	?	nt	6µM	1.1µM	2µM	1µM
CCC(C(=O)Nc1ccc(C(C)=O)cc1)n1c(C)c2cnn(-c3ccccc3)c(=O)c2c1C (stereo not drawn)	nt	i	i	nt	nt	nt
C/C(=N\O)c1ccc2c3c([nH]c2c1)CCCC3	?	?	11µM	?	?	?
COc1ccccc1N(Cc1ccccc1)S(=O)(=O)c1cccc(C(=O)Nc2cc(C)ccn2)c1	?	nt	0.67µM	?	?	?
COc1cc(C(=O)N(Cc2cccnc2)c2nc3cc(C)c(C)cc3s2)cc(OC)c1OC	nt	nt	i	nt	nt	nt
CCCCNc1ncnc2c1cnn2-c1ccccc1	?	3.5µM	5.4µM	?	?	?
CC1=CC(c2ccccc2)=Nc2ccc(C)cc2N1	?	10µM	6.75µM	3.98µM	3.55µM	11.6µM
CCOC(=O)C(=O)Nc1ccc(Oc2ccccc2)cc1	i	i	15µM	i	i	i
COc1cccc(CNC(=O)c2ccncc2)c1	i	nt	16.9µM	i	i	i
COc1cc(/C=N/N(C)C)cc(Br)c1O	i	nt	i	i	i	i
COc1cccc(-c2nn(-c3ccc(F)cc3)cc2C(=O)NCC2CCCO2)c1 (stereo not drawn)	?	nt	17µM	i	i	i
COc1cc(OC)c(NC(=O)CC(c2cccs2)N2Cc3ccccc3C2=O)cc1Cl (stereo not drawn)	nt	nt	i	nt	nt	nt
N#C/C(=C\c1ccc[nH]1)C(=O)c1ccccc1	?	nt	17µM	i	i	i
Cc1[nH]c2ccc3ncccc3c2c1C	i	i	21µM	i	i	i
Cc1ccc(C(=O)Oc2oc(-c3ccco3)nc2C=Nc2ccccc2)cc1	?	i	15µM	?	i	i
O=C(Cn1nnc2ccccc21)OCC(=O)c1ccc(Cl)cc1	i	nt	?	i	i	i
CCOC(=O)C(=O)Nc1nnc2n1CCS2	nt	nt	i	nt	nt	nt
CC1(NC(=O)Cc2csc(-c3ccc(Cl)cc3)n2)CCS(=O)(=O)C1 (stereo not drawn)	?	nt	nt	nt	nt	i
COc1ccc(CNC(=O)Cn2ncn3cccc3c2=O)cc1	?	11µM	21µM	1.6µM	?	?
CCN(CCCNC(=O)c1nn(C)c2c1CS(=O)(=O)c1ccccc1-2)Cc1ccccc1	i	nt	i	i	i	i
COC(=O)c1ccc(CSc2nnc3c(n2)[nH]c2ccccc23)cc1	i	nt	i	i	i	i
SMILES	ELG1 DNA repair	SMN2 splice enh	FLuc counter	Rab9 prom act	NPC1 prom act	ELG1 genotoxic
COCCCNC(=O)CC1C[C@H](C(=O)N2CCCCC2)[C@@]2(CCc3ccccc3)c3[nH]c4ccc(OC)cc4c3CCN2C1=O (stereo partly drawn)	i	nt	nt	nt	nt	i
CSc1ncccc1C(=O)OCC(=O)N(C)C	i	i	i	i	i	i
CCOC(=O)c1ccc(N2C(=O)c3n[nH]c(-c4ccco4)c3C2c2cccc(O)c2)cc1 (stereo not drawn)	nt	i	i	nt	nt	nt
CC(C)CCNC(=O)c1ccc2c(c1)NC(=O)C(CS(=O)(=O)Cc1ccc(F)cc1)N2 (stereo not drawn)	nt	nt	i	nt	nt	nt
O=C(Nc1ccc(NC(=O)c2ccco2)nc1)c1cccnc1	?	11.2µM	10.7µM	2µM	2.24µM	?
CN1CCN(C(=O)c2ccc(COc3ccc(Cl)cc3Cl)cc2)CC1	i	i	12µM	i	i	i
Cn1cnc2cc(NC(=O)COc3ccccc3)ccc21	?	nt	23.9µM	i	i	?
CCOc1ccc(NC(=O)CN(C)C(=O)CSCc2cccc(C)c2)cc1OCC	i	nt	i	i	i	i
COc1cccc(Cn2c(Oc3cc(C)cc(C)c3)nc3c2c(=O)n(C)c(=O)n3C)c1	nt	i	i	nt	nt	nt
Cc1nc2ccccc2nc(=O)c1NNc1ccccc1	?	11.2µM	?	?	?	9.2µM!
